ssDAF-12 act: S. stercoralis DAF-12 nuclear receptor activators, primary screen, cell-based, luminescence, HEK293, GRIP1 co-expression, lit1-tk-luc. Nuclear hormone receptor DAF-12 (Strongyloides stercoralis). HEK293 ssDAF-12/GRIP1 lit1-tk-luc reporter; % of 3 µM dafachronic acid response. activation, % at 6.8 µM. hit rate 1% among 370,000. AID 652126, 2013;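 active = activation above the mean over all tested compounds plus 3 SD, cut at about 0.9% in these data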
DAX1 inh-1: DAX1 (NR0B1) inhibitors on StAR promoter, primary screen, cell-based, luminescence, SF-1 (NR5A1), full-length DAX-1; inhibition, % at 6.8 µM; AID 652010, 2013; HEK293T StAR-luciferase reporter, SF-1/DAX-1 repression relief; hit rate 1.1% among 370,000;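 active = inhibition above the mean over all tested compounds plus 3 SD, cut at about 3.6% in these data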;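 note: higher inhibition means more luminescence from relief of DAX-1 repression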
hgDAF-12 ag: H. glycines DAF-12 receptor agonists, primary screen, cell-based, luminescence, HEK293, GAL4 fusion, UAS-luciferase; activation, % at 6.8 µM; hit rate 1.8% among 370,000; AID 687014, 2013; HEK293 GAL4-hgDAF12 UAS-luciferase reporter, agonist luminescence; normalized to butyrate control; Nuclear hormone receptor DAF-12 (Heterodera glycines), GAL4 fusion;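 active = activation above a cutoff set at the mean of all screened compounds plus 3 SD, cut at about 10% in these data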
DAX1 inh-2: DAX1 (NR0B1) inhibitors, primary screen, cell-based, HEK293, Gal4-DAX1, luciferase luminescence. AID 504766, 2011. HEK293 Gal4-DAX1 luciferase reporter. Nuclear receptor subfamily 0 group B member 1 (Homo sapiens), P51843. inhibition, % at 6.75 µM. hit rate 0.99% among 340,000;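 active = inhibition above the mean over all tested compounds plus 3 SD, cut at about 4.2% in these data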;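 note: inhibition shows as a rise in luminescence from relieved DAX1 repression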
SMARCA2 act: SMARCA2 (BRM) function activators, primary screen, cell-based, luminescence, high throughput | MG213 cells, MMTV-luciferase reporter, dexamethasone, overnight | activation, % at 9.1 µM | hit rate 1% among 370,000 | AID 652017, 2013; in the data active = activation above about 7.8%
hcDAF-12 act: H. contortus DAF-12 nuclear receptor activators, primary screen, cell-based, luminescence, HEK293, lit1-tk-luc reporter; HEK293 hcDAF-12 lit1-tk-luc reporter; 0% DMSO, 100% Δ7-dafachronic acid; activation, % at 6.8 µM; hit rate 1.4% among 370,000;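 active = activation above the mean of all tested compounds plus 3 SD, cut at about 5.5% in these data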
LXRb hcDAF ctr: LXR agonists, Gal4 luciferase reporter, confirmation, counter-screen for hcDAF-12 agonist project, cell-based, luminescence, HEK293, H. contortus campaign; shares compounds with hcDAF-12 act; HEK293 Gal4-LXR tk-luc reporter, 24 h; normalized: DMSO 0%, positive control 100%; activation, % at 6.8 µM; 3,400 tested, under 10 active;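 active = mean percent activation of the reporter above a cutoff set as the average over tested compounds plus their standard deviation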
Target sequence (P55055 whole entry, looked up, the tested form may be a part): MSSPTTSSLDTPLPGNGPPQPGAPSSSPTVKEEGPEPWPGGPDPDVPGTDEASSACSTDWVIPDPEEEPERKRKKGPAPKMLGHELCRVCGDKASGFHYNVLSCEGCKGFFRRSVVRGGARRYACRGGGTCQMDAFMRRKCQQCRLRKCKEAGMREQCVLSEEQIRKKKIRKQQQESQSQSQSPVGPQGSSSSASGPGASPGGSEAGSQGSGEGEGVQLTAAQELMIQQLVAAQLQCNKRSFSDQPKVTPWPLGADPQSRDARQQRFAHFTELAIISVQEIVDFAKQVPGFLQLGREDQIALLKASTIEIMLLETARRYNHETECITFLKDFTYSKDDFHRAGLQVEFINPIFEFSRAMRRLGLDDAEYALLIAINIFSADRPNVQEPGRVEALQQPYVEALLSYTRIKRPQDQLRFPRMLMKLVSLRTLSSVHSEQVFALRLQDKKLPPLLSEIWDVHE
hcDAF12 ag: H. contortus DAF-12 receptor agonists, confirmation, cell-based, luminescence, HEK293, lit1-tk-luc, triplicate; HEK293 hcDAF-12 lit1-tk-luc reporter; % of Δ7-dafachronic acid response; shares compounds with hcDAF-12 act; activation, % at 6.8 µM; hit rate 61% among 3,400;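 active = mean activation across triplicate tests above the threshold derived from the earlier primary screen, cut at about 5.5% in these data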
Each line names hits and unclear results; the compound was inactive in the other large screens (follow-up assays come after a bar, where shown). Sampled rows, rich in hits. Any-hit rate of the full collection: about 4.8%.

O=C(Nc1nc2c(s1)CCCC2)c1cccs1	hcDAF-12 act 9.5 | LXRb hcDAF ctr inactive | hcDAF12 ag 6.1
Cc1cc(C)c(S(=O)(=O)NCCn2c(C)cc3ccccc32)c(C)c1	hcDAF-12 act 7.1 | LXRb hcDAF ctr inactive | hcDAF12 ag inactive
CC1=C(C(=O)N2CCCCCC2)CC(CC(=O)NCC2CCCCC2)C(=O)N1Cc1ccc(F)cc1 (stereo not given)	none (no result: DAX1 inh-2)
COc1ccccc1CN=c1c([N+](=O)[O-])nn(-c2ccc3c(c2)OCCO3)n1O	hgDAF-12 ag 11.4, hcDAF-12 act 9.0 | LXRb hcDAF ctr inactive | hcDAF12 ag inactive
Cc1cc(OCc2ccc(C(=O)NN=C3CCCC3)cc2)ccc1Cl	hcDAF-12 act 9.9 | LXRb hcDAF ctr inactive | hcDAF12 ag 9.4
COc1ccc([C@H]2CC(=O)C[C@@H](CCn3nnc4ccccc43)O2)cc1	none (no result: DAX1 inh-2)
Cc1cccc2sc(NNC(=O)c3ccc4c(c3)OCCO4)nc12	hcDAF-12 act 9.4 | LXRb hcDAF ctr inactive | hcDAF12 ag inactive
COC(=O)C1CN(C(=O)COc2ccc(C)cc2)c2ccccc2O1 (stereo not given)	none
COc1cc(/C=N/NC(N)=S)ccc1OC(=O)c1ccc(C)cc1	none
Cc1ccc(-c2nc3cc(C)ccc3o2)cc1	ssDAF-12 act 1.7, hgDAF-12 ag 12, hcDAF-12 act 11 | LXRb hcDAF ctr inactive | hcDAF12 ag 21
CCOC(=O)CC(=O)Nc1nc2ccccc2s1	none
Cn1nc(-c2ccccc2)c2nc3ccccc3nc21	hcDAF-12 act 6.8 | LXRb hcDAF ctr inactive | hcDAF12 ag 6.1
O=C(COC(=O)c1cnccn1)Nc1cccc(F)c1	none
CN1CCN(C(=O)Nc2ccccc2)CC1	none
CC(C)c1ccc2oc(-c3ccc(N)cc3)nc2c1	hcDAF-12 act 12 | LXRb hcDAF ctr inactive | hcDAF12 ag 15
Cc1ccc(S(=O)(=O)NC(=O)NC2=NC(C)(C)N(c3ccc(Cl)c(Cl)c3)C(N)=N2)cc1	none (no result: DAX1 inh-2)
O=C(CCc1ccccc1)Oc1ccccc1[N+](=O)[O-]	none (no result: DAX1 inh-2)
Cc1cccn2cc(-c3ccc4c(c3)NC(=O)CO4)nc12	none
Cn1cc(C(=O)N/N=C/C(Br)=C/c2ccccc2)ccc1=O	hcDAF-12 act 7.6 | LXRb hcDAF ctr inactive | hcDAF12 ag inactive
Cc1ccc2nc3c(nc2c1)-c1ccccc1C3=O	ssDAF-12 act 1.4, hcDAF-12 act 11.2 | LXRb hcDAF ctr inactive | hcDAF12 ag 6.2
Cc1ccc(-c2nc3cc(N)ccc3o2)cc1	DAX1 inh-1 3.6, hgDAF-12 ag 13, hcDAF-12 act 9.8 | LXRb hcDAF ctr inactive | hcDAF12 ag 9.2
Cc1cccc(/C(N)=N/OC(=O)c2ccc(F)cc2)c1	hgDAF-12 ag 12.6, hcDAF-12 act 7.2 | LXRb hcDAF ctr inactive | hcDAF12 ag inactive
Cc1nn(CC(=O)NCc2cc3ccccc3[nH]2)c(C)c1[N+](=O)[O-]	hcDAF-12 act 9.4 | LXRb hcDAF ctr inactive | hcDAF12 ag inactive
COc1ccc2c(=O)c(-c3nc(C)cs3)coc2c1	ssDAF-12 act 1.1, DAX1 inh-1 4.1, hgDAF-12 ag 13.8, hcDAF-12 act 7.0 | LXRb hcDAF ctr inactive | hcDAF12 ag 14.3
Cc1ccc2nc(NC(=S)NC(=O)c3cccs3)sc2c1	ssDAF-12 act 0.9, hgDAF-12 ag 11, hcDAF-12 act 7.2 | LXRb hcDAF ctr inactive | hcDAF12 ag 15
NC(=O)C1CCN(c2nc(-c3cccs3)cs2)CC1	none (no result: ssDAF-12 act, DAX1 inh-1, hgDAF-12 ag, SMARCA2 act, hcDAF-12 act)
Cc1ccc2nc(-c3sc4nc(C)cc(C)c4c3N)[nH]c2c1	ssDAF-12 act 2.3, DAX1 inh-1 4.0, hcDAF-12 act 16.6 | LXRb hcDAF ctr inactive | hcDAF12 ag 24.3
Nc1nc2ccc(C(=O)Nc3ccccc3)cc2s1	ssDAF-12 act 1.9, hgDAF-12 ag 11, hcDAF-12 act 11 | LXRb hcDAF ctr inactive | hcDAF12 ag 7.7
COC(=O)C(C(=O)Nc1nc2ccccc2s1)C1CCCC1 (stereo not given)	none
Cc1ccc(CNc2nc3cc(-c4ccccc4)sc3c(=O)n2C)c(C)c1	none (no result: DAX1 inh-2)
CC1CCCC(C)N1C(=O)c1cc(-c2ccc3c(c2)OCO3)on1 (stereo not given)	hgDAF-12 ag 11.3, hcDAF-12 act 6.6 | LXRb hcDAF ctr inactive | hcDAF12 ag inactive
O=C(NN=C(Cc1ccccc1)Cc1ccccc1)c1ccc(F)cc1	hcDAF-12 act 6.8 | LXRb hcDAF ctr inactive | hcDAF12 ag inactive
Cc1ccccc1Cn1cc(NC(=O)c2nn(C)cc2Cl)cn1	none
O=C(N[C@H](C(=O)N1CCC[C@H]1C(=O)NCc1ccccc1)C1CCCCC1)c1ccc(Cl)cc1Cl	none (no result: DAX1 inh-2)
COc1ccc(NC(=O)c2c3c(nc4ccccc24)CCC3)cc1S(=O)(=O)N1CCOCC1	none
O=C(CCCCl)Oc1ccc2cc(-c3ccc4ccccc4n3)c(=O)oc2c1	hcDAF-12 act 8.4 | LXRb hcDAF ctr inactive | hcDAF12 ag inactive
COc1ccccc1CNC(=O)CN(C)CC(=O)Nc1ccc(F)c(F)c1F	none
COc1ccc(Nc2nnc(SCC(=O)c3cc4ccccc4o3)s2)cc1	ssDAF-12 act 2.0, hcDAF-12 act 10.0 | LXRb hcDAF ctr inactive | hcDAF12 ag inactive
COc1ccc(CC(=O)NCC(=O)NCc2cc(=O)n(C)c(=O)n2C)cc1	none
Cc1cccc(C)c1NC(=O)C(c1ccc(C#N)cc1)n1c(=O)c(-c2cc3ccccc3[nH]2)nc2ccccc21 (stereo not given)	none (no result: DAX1 inh-2)
CCN(CC)CCCNC(=O)c1oc(=O)c2ccccc2c1-c1ccc(C)cc1	none (no result: DAX1 inh-2)
COC(=O)c1cc(Nc2cc(C)c3c(O)cccc3n2)cc(C(=O)OC)c1	none
CCCNC(=O)C1(C)CCCN(C(=O)C2(c3ccc(Cl)cc3)CCCC2)C1 (stereo not given)	none (no result: DAX1 inh-2)
Cc1noc(C)c1C(=O)NNc1ccc(C(C)C)cc1	none
O=C(COc1ccccc1[N+](=O)[O-])OCC(=O)N1CCC(Cc2ccccc2)CC1	hcDAF-12 act 7.6 | LXRb hcDAF ctr inactive | hcDAF12 ag inactive
CCCCCOc1ccc(NS(C)(=O)=O)cc1	hcDAF-12 act 8.0 | LXRb hcDAF ctr inactive | hcDAF12 ag inactive
